Compound activity: PubChem, Sanford-Burnham Center for Chemical Genomics
Most compounds without a hit are left out; they make up all but 4% or so of the library.
TWEAK Fn14 block – inhibitors of TWEAK-Fn14 signaling, primary screen, luciferase reporter cells, uHTS | TWEAK-stimulated Fn14 reporter cells, luciferase luminescence, 8 h | inhibition, % at 10 µM | hit rate 2% among 360,000 | AID 1159606, 2016; in the data active = inhibition above about 50%
HIF-2a block – HIF-2a reporter inhibitors, primary screen, luminescence, 786-0 RCC cells. 786-0 RCC cells HIF-2a reporter, luciferase luminescence, overnight. AID 624352, 2012. hit rate 0.72% among 360,000. inhibition, % at 18.8 µM;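 active = inhibition of the luminescence signal of 40% or more relative to plate controls, in a single-dose primary screen at 18.75 µM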
TROY NFkB inh – inhibitors of TROY-driven NF-kB signaling, primary screen, Q293 LMP1-TROYcd cells, NF-kB luciferase, uHTS; Q293 LMP1-TROYcd NF-kB luciferase reporter, 4 h; inhibition, % at 10 µM; hit rate 0.98% among 360,000;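 active = compounds whose plate-normalised and pattern-corrected inhibition of the luciferase reporter signal at the single screening dose is 50% or more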
CF NFkB inh – inhibitors of PAF-induced NF-kB signaling, primary screen, cell-based, GFP fluorescence, uHTS. KKLEB NF-kB-GFP reporter, GFP fluorescence overnight. inhibition, % at 5 µM. hit rate 0.86% among 360,000. AID 588850, 2011;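 active = at least 50% inhibition at 5 µM, scaled per plate between neutral and stimulator controls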;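 also: PAF is a Pseudomonas aeruginosa culture filtrate used as stimulus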
Peg3 prom inh-1 – Peg3 promoter-driven luciferase inhibitors, primary screen, cell-based, HeLa, luciferase luminescence | AID 588405, 2011 | HeLa PEG-Prom luciferase reporter, overnight | inhibition, % at 20 µM | hit rate 1.7% among 360,000;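 active = inhibition of at least 50% at 20 µM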
KKLEB cytotox – cytotoxicity in KKLEB CF airway cells, primary screen, cytotoxicity control for CF NF-kB inhibitor project, cell-based, uHTS, fluorescence assay plates; KKLEB CF airway cells viability, ATPlite luminescence, overnight; active compounds read low; cells stimulated with P. aeruginosa culture filtrate; hit rate 0.36% among 360,000; activity change (cytotoxicity), % at 5 µM;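 active = corrected activity change at or below -50% at 5 µM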
Peg3 prom inh-2 – Peg3 promoter reporter inhibitors, retest, confirmation, cell-based, HeLa, luciferase reporter, single concentration | AID 602417, 2012 | hit rate 84% among 1,300 | inhibition, % at 20 µM | shares compounds with Peg3 prom inh-1 | HeLa PEG-Prom luciferase reporter, luminescence, overnight;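 active = at 20 µM dose, 40% or more inhibition averaged across four replicates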
CF NFkB inh conf – inhibitors of PAF-induced NF-kB signaling, retest, confirmation, cell-based, GFP fluorescence, single concentration; shares compounds with CF NFkB inh; KKLEB CF airway cells, overnight; inhibition, % at 5 µM; hit rate 64% among 1,300; AID 602472, 2012; in the data active = inhibition above about 40%;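 also: stimulus PAF is a Pseudomonas aeruginosa filtrate and not platelet activating factor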
Mdm2 MdmX conf – retested Mdm2-MdmX interaction blockers, confirmation, cell-based, luminescence, single concentration, set 2 | shares compounds with HIF-2a block | SaOS-2 split-luciferase Mdm2/MdmX complementation | inhibition, % at 8 µM | hit rate 99% among 740;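 active = mean inhibition of the luminescence signal across two replicates at or above 26 percent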
HIF-2a conf – HIF-2a reporter inhibitor retest, confirmation, luminescence, 786-0 RCC cells; shares compounds with HIF-2a block; HIF-2a luciferase reporter luminescence, overnight; hit rate 56% among 1,800; AID 651580, 2012; inhibition, % at 18.8 µM;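 active = mean inhibition across four replicates of at least 40 percent at the single tested concentration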
HIF-1a counter – HIF-1a luciferase reporter signal reduction – MiaPaCa-2 cells, single concentration, counter-screen for HIF-2a inhibitor project, confirmation | shares compounds with HIF-2a block | MiaPaCa-2 HIF-1a luciferase reporter, desferoxamine, overnight | inhibition, % at 18.8 µM | hit rate 72% among 1,800;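 active = mean inhibition of the reporter signal across four replicates at the single tested dose of 50% or more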
Numbers stand for hits; n = inactive; x = no result shown.

SMILES	TWEAK Fn14 block	HIF-2a block	TROY NFkB inh	CF NFkB inh	Peg3 prom inh-1	KKLEB cytotox	Peg3 prom inh-2	HIF-2a conf	HIF-1a counter	others
Cc1ccc(/C=N/Nc2ccc(C(=O)O)cc2)s1	n	65	n	n	69	n	62	82	76
c1ccc(COc2cccc(-c3cc4nc(NCCOc5ccccc5)ccn4n3)c2)cc1	n	n	n	n	n	n	x	x	x
Nc1nonc1-n1nnc(C(=O)N/N=C/c2ccccc2)c1CN1CCc2ccccc21	n	n	n	n	n	n	x	x	x
CSc1nc2ccc(S(=O)(=O)N(C)C)cc2s1	n	n	n	n	n	n	x	x	x
Cc1ccc(S(=O)(=O)NC(CC(C)C)C(=O)NCC(c2ccco2)N2CCCCC2)cc1 (centres undefined)	104	80	88	n	75	n	85	88	93
CN(C)c1c([N+](=O)[O-])cc(N2C(=O)C=CC2=O)cc1[N+](=O)[O-]	n	94	n	n	104	n	96	57	n
CCc1ccc(-c2cc3c(=O)n(CC(=O)NCCCN4CCC(Cc5ccccc5)CC4)nc(C)n3n2)cc1	n	n	n	n	100	n	98	x	x	Mdm2 MdmX conf=103
Cc1csc(NC(=O)c2cn3ccccc3n2)n1	91	53	62	n	69	n	65	77	51
Cc1ccc(S(=O)(=O)Nc2cccc3cccnc23)c([N+](=O)[O-])c1	99	57	79	68	103	n	95	75	n	CF NFkB inh conf=108;Mdm2 MdmX conf=101
C=CCN(C(=O)CSc1nc2ccsc2c(=O)n1Cc1ccccn1)c1ccccc1	n	n	n	n	n	n	x	x	x
COc1ccc(C(=O)CN2C(=O)c3ccccc3S2(=O)=O)cc1	102	88	85	n	98	n	84	92	92
COc1ccc(CCNC(=O)Nc2nnc([C@@H]3C[C@H](O)[C@@H](CO)O3)s2)cc1OC	n	n	n	n	n	n	x	x	x
N#Cc1c(N)nc(SCc2ccncc2)c(C#N)c1-c1cccs1	n	45	n	n	54	n	70	n	61
CC(C)OCCCn1c(SCC(=O)N2CCCC2=O)nc2ccccc2c1=O	n	n	n	n	n	n	x	x	x
CC(=O)N1CCCC(c2cc(C(=O)Nc3ccccc3)no2)C1 (centres undefined)	101	72	80	n	65	n	73	82	60
Cc1ccc(C(=O)O/N=C(\N)c2ccccn2)cc1	103	62	84	n	107	n	77	x	x	Mdm2 MdmX conf=49
C=C1CC(COc2ccc3c(C)c(Cl)c(=O)oc3c2)(c2ccccc2)OC1=O (centres undefined)	83	85	76	91	98	-71	98	71	105
CN(c1ccc(Cl)cc1)c1cc2c(c3c1ccn3C)C1CCC2O1 (centres undefined)	n	n	n	n	n	n	x	x	x
Cn1c(SCC(=O)NCCc2ccccc2)nnc1C1CCCCC1	n	n	n	n	n	n	x	x	x
Nc1cc(=O)[nH]c(SCC(=O)Nc2cccc(S(=O)(=O)N3CCCCC3)c2)n1	n	n	n	n	n	n	x	x	x
COc1ccc(OC)c(-n2c(N)c(C(=O)NCC3CCCO3)c3nc4ccccc4nc32)c1 (centres undefined)	n	n	n	n	n	n	x	x	x
CC[N+](C)(CC)CCC(c1ccccc1)C1CCCCC1 (centres undefined)	n	n	n	n	n	n	x	x	x
C=CS(=O)(=O)N(Cc1ccccc1)[C@H](CO)CC(C)C	n	n	n	n	n	n	x	x	x
COc1cccc(-c2cnc3c(NC=O)cc(-c4cc(OC)c(OC)c(OC)c4)cn23)c1	n	n	n	n	n	n	x	x	x
Cc1ccc(OCc2ccccc2Br)c([N+](=O)[O-])n1	n	n	n	n	n	n	x	x	x
SMILES	TWEAK Fn14 block	HIF-2a block	TROY NFkB inh	CF NFkB inh	Peg3 prom inh-1	KKLEB cytotox	Peg3 prom inh-2	HIF-2a conf	HIF-1a counter	others
CN(C)CCCN(C(=O)c1ccc(S(=O)(=O)N2CCc3ccccc3C2)cc1)c1nc2ccc(F)cc2s1	n	73	n	n	104	n	92	n	103
C=CCC[C@H](Cc1ccc(F)cc1)C(=O)OC[C@@H](Cc1c[nH]c2ccccc12)NC(=O)[C@@H](CC=C)CC(=O)N(CCO)Cc1ccccc1	n	n	n	n	n	n	x	x	x
COc1ccc2sc(N(CCCN(C)C)C(=O)c3ccc(S(=O)(=O)N4CCc5ccccc5C4)cc3)nc2c1	n	82	n	74	101	-98	98	n	106	Mdm2 MdmX conf=95
CC(C)c1ccc(/C=N/Nc2ccc(C(=O)O)cc2)cc1	92	81	57	n	85	n	67	79	n
CCCCn1c(N)c(N(CCOC)C(=O)c2c(CC)noc2C)c(=O)[nH]c1=O	n	n	n	n	n	n	x	x	x
Cc1cc(Cl)c2ccc3ccccc3c2n1	n	n	n	n	n	n	x	x	x
Cc1cc(C(=O)CN2C(=O)c3ccccc3S2(=O)=O)c(C)n1CC1CCCO1 (centres undefined)	106	92	n	n	96	n	93	98	104
Cn1nnnc1Sc1ncnc2scc(-c3ccc4c(c3)OCO4)c12	58	63	n	n	75	n	77	n	78
CCC(CO)Oc1cc(NC(=O)c2ccc(OC)cc2)c2ncn(C(C)C)c2c1 (centres undefined)	n	n	n	n	n	n	x	x	x
N#CC(C#N)=C1C=CC=CN1/C(=C\c1ccco1)C(=O)c1ccc(Br)cc1	92	92	78	79	111	n	98	98	105	CF NFkB inh conf=n
C[C@H]1CN([C@@H](C)CO)C(=O)c2cccc(NC(=O)Nc3ccc(C(F)(F)F)cc3)c2O[C@@H]1CN(C)S(=O)(=O)c1ccc(Cl)cc1	n	n	n	n	n	n	x	x	x
CCCCN(CC)C(=O)CSc1nc2n[nH]c(C)c2c(=N)n1-c1cccc(C)c1	n	43	n	n	53	n	43	n	61
